{"source": "PubChem BioAssay AID686970", "about": "(National Center for Advancing Translational Sciences (NCATS), 2013)", "note": "Among all 360,000 compounds or so, about 6,000 (1.7%) were called active. Not shown: some 8% with an inconclusive outcome. The full list was thinned out, with actives kept by preference. A number with no mark means an inactive call. Calls follow the shape of the dose curve; as a rule, active = well fitted cell-killing curve with a large enough effect; inconclusive = small, poorly fitted or top-dose-only effect, or effect the other way; inactive = flat fitted curve, though single readings scatter. Potency is read from the fitted curve at half-maximal effect.", "data": [{"test": "qHTS for induction of synthetic lethality in tumor cells producing 2HG: qHTS for the HT-1080-NT fibrosarcoma cell line;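 also: NT is the 2HG producing partner of a matched IDH1 knockdown line; nearly all actives have a fitted effect of over 55% in size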;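 as to activity, negative = less viability: 0% = DMSO-treated cells and -100% = media-only wells without cells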", "conditions": "HT-1080-NT fibrosarcoma viability, CellTiter-Glo ATP luminescence, 48 h; series mostly up to 46.1 µM; activity, negative = less viability: at the top concentration", "how_it_was_run": "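Compounds were tested in concentration-response format on HT-1080-NT cells for 48 hours at 37 degrees C. Cell viability came from CellTiter-Glo luminescence; curves were classified by r2, response magnitude and activity.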", "units": {"activity, negative = less viability": "%"}, "values": [{"compound": "CC(C)C[C@@H]1Cc2[nH][nH]c(=O)c2[C@H](CCc2ccccc2)O1", "activity, negative = less viability": -14.8}, {"compound": "O=C(Nc1ccc(N2C(=O)c3cccc4cccc(c34)C2=O)cc1)c1ccc(N2CCCCC2)c([N+](=O)[O-])c1", "activity, negative = less viability": 4.35}, {"compound": "Cc1cccc(C=CC(=O)c2ccc(Cl)cc2)c1", "activity, negative = less viability": -8.49}, {"compound": "Cn1c(=N)n(CC(O)c2cccs2)c2ccccc21", "note": "(stereo unspecified)", "activity, negative = less viability": 0.74}, {"compound": "COc1ccccc1NC(=O)[C@H](COCc1ccccc1)NC(=O)OC(C)(C)C", "activity, negative = less viability": 6.66}, {"compound": "Cc1ccc(NC(=S)N(CCN2CCCCC2)Cc2ccco2)cc1C", "activity, negative = less viability": -4.57}, {"compound": "CCCCc1nnc(NC(=O)CS(=O)(=O)Cc2ccccc2)s1", "activity, negative = less viability": 9.31}, {"compound": "COc1ccc(S(=O)(=O)N2CCCCC2c2cc(C(=O)NCc3ccc(F)cc3)no2)cc1", "note": "(stereo unspecified)", "activity, negative = less viability": 3.27}, {"compound": "CCOc1cc(/C=N/Nc2cc(C)nc3ccc(C)cc23)ccc1O", "activity, negative = less viability": -1.31}, {"compound": "CC1(C)CC(N2CCN(C(c3ccccc3)c3ccccc3)CC2)=CC(=[N+]2CCCCC2)C1", "Potency": "2.06 µM (active)"}, {"compound": "CCc1nc(C)cn1S(=O)(=O)c1cc([N+](=O)[O-])ccc1Cl", "Potency": "4.11 µM (active)"}, {"compound": "CCOC(=O)C1CCCN(C(=O)c2cc(-c3cccs3)oc2C)CC1", "note": "(stereo unspecified)", "activity, negative = less viability": -4.19}, {"compound": "O=C(c1ccc(C(F)(F)F)cc1)N1CCC(=O)N([C@H](COCc2ccccc2)Cc2ccccc2)CC1", "activity, negative = less viability": -31.2}, {"compound": "O=C(NCC(O)c1nc2ccccc2[nH]1)c1ccc(Br)cc1", "note": "(stereo unspecified)", "activity, negative = less viability": 25.9}, {"compound": "COc1ccc(C(=O)NC2CC(C)(C)NC(C)(C)C2)cc1OC", "activity, negative = less viability": 17}, {"compound": "CC(C)c1ccccc1OCC(O)CN(CC(O)COc1cccc2ccccc12)C(C)C", "note": "(stereo unspecified)", "Potency": "18.4 µM (active)"}, {"compound": "O=C1NC(c2cccc(Cl)c2)Nc2ccccc21", "note": "(stereo unspecified)", "Potency": "11.6 µM (active)"}, {"compound": "CS(=O)(=O)/C(C#N)=C/c1cccn1S(=O)(=O)c1ccc([N+](=O)[O-])cc1", "activity, negative = less viability": 5.67}, {"compound": "CCc1nc2ccc(C(=O)N3CCN(S(=O)(=O)CC)CC3)cn2c1N(C=O)CCC(C)C", "activity, negative = less viability": 11.2}, {"compound": "COCCNc1nc(Nc2ccccc2Cl)c2sc(-c3ccccc3)cc2n1", "activity, negative = less viability": 22.7}, {"compound": "CCOc1ccc(NC(=O)CSc2nnc3c(n2)[nH]c2ccc(S(=O)(=O)N4CCOCC4)cc23)cc1", "activity, negative = less viability": 7.72}, {"compound": "C#CCOCCOCCOCCNc1nc(N2CCN(C(=O)CCCCCCCCCCNC(=O)[C@H]([C@@H](C)CC)n3cc(CCCCN=C(N)N)nn3)CC2)nc(N2CCN(C(=O)CCCCCCCCCCNC(=O)[C@H](CO)n3cc(CCCSC)nn3)CC2)n1", "Potency": "23.1 µM (active)"}, {"compound": "Cc1ccc(Oc2cnn(-c3ccccc3)c(=O)c2Br)cc1", "activity, negative = less viability": -17.5}, {"compound": "COc1cc(/C=N/NC(=O)c2cc(-c3ccccc3C)nc3ccccc23)cc(OC)c1O", "activity, negative = less viability": -6.84}, {"compound": "O=c1oc2ccccc2cc1-c1csc(Nc2ccc(O)cc2)n1", "Potency": "14.6 µM (active)"}, {"compound": "CC(=O)C1=CCC(c2ccccc2)N(S(=O)(=O)c2ccc(C)cc2)C1", "note": "(stereo unspecified)", "activity, negative = less viability": -20.9}, {"compound": "CC(=O)c1nn(-c2ccccc2)c(=Nc2ccccc2)cc1C", "activity, negative = less viability": 12.8}, {"compound": "NC(CSC(c1ccccc1)(c1ccccc1)c1ccc(-c2ccccc2)cc1)C(=O)O", "note": "(stereo unspecified)", "activity, negative = less viability": -1.58}, {"compound": "c1cc(-c2ccc3[nH]ccc3c2)n2ccnc2c1", "activity, negative = less viability": -16.8}, {"compound": "CC1(Oc2ccccc2-c2ccno2)CCN(Cc2ccc(-c3ccccc3)o2)C1", "note": "(stereo unspecified)", "activity, negative = less viability": -24.5}, {"compound": "COc1ccccc1NC(=O)COc1ccc(C(=O)OCC(=O)N(C(C)C)C(C)C)cc1OC", "activity, negative = less viability": -5.95}, {"compound": "CCN1/C(=C/C(=S)Nc2ccccc2)Sc2ccccc21", "Potency": "6.51 µM (active)"}, {"compound": "O=S1(=O)CC(N2CCN(CCO)CC2)CN1C1CCCC1", "note": "(stereo unspecified)", "activity, negative = less viability": 25.1}, {"compound": "COc1cc2nc(N3CCCN(C)CC3)nc(NC3CC3)c2cc1OC", "activity, negative = less viability": -21.4}, {"compound": "COc1ccc(S(=O)(=O)N2CCC(C(=O)NCCC(=O)NCCc3cccc(F)c3)CC2)cc1", "activity, negative = less viability": 0.278}, {"compound": "CCCCn1nnnc1C1(C)CCC(=O)N1Cc1ccc(OC)c(OC)c1", "note": "(stereo unspecified)", "activity, negative = less viability": 18}, {"compound": "COc1ccc2sc(-c3ccc(N(C)C)cc3)c(-c3ccc4cc[nH]c4c3)c2c1", "activity, negative = less viability": -7.14}, {"compound": "CCOC(=O)N(C)c1c(CC)nc2c(OCc3ccccc3C(=O)OC)cccn12", "activity, negative = less viability": -10.3}, {"compound": "CS(=O)(=O)N(CC(O)Cn1c2ccccc2c2ccccc21)c1cccc2ccccc12", "note": "(stereo unspecified)", "Potency": "18.4 µM (active)"}, {"compound": "Cc1cccc(C)c1NC(=O)CN1CCN(c2ccc(F)cc2)CC1", "activity, negative = less viability": -0.589}, {"compound": "C[C@H]1CN([C@@H](C)CO)C(=O)c2cc(-c3ccccc3F)cnc2O[C@H]1CN(C)C(=O)C1CCOCC1", "activity, negative = less viability": 0.535}, {"compound": "CC1(c2ccccc2)NC(=O)N(CC(=O)Nc2cc(Cl)ccc2N2CCOCC2)C1=O", "note": "(stereo unspecified)", "activity, negative = less viability": -1.63}, {"compound": "COc1cccc(CN2CCC(C(=O)NC(c3ccc4c(c3)OCO4)c3ccccn3)CC2)c1", "note": "(stereo unspecified)", "activity, negative = less viability": 2.22}, {"compound": "CCc1cc(-c2nnn(CCC3COCCO3)c2CC)ccc1-c1cn(Cc2ccc3ccccc3c2)nn1", "note": "(stereo unspecified)", "activity, negative = less viability": -13.9}, {"compound": "COc1cc(C=C(OC(C)=O)c2ccc3c(c2)OCO3)cc(OC)c1OC", "activity, negative = less viability": -12.3}, {"compound": "CC(=O)c1ccc(OCC(=O)N(C)C2CCS(=O)(=O)C2)cc1", "note": "(stereo unspecified)", "activity, negative = less viability": 14.7}, {"compound": "Cc1nc2ccccc2c(=O)n1-c1ccc(NS(=O)(=O)c2ccc(F)cc2F)cc1", "activity, negative = less viability": 0.277}, {"compound": "Oc1ccc(N2CCN(C(=S)NCc3ccccc3)CC2)cc1", "Potency": "9.2 µM (active)"}, {"compound": "CN1CCN(c2ccc3c(c2)OC[C@H](Cc2ccccc2)NS3(=O)=O)CC1", "activity, negative = less viability": 9.78}, {"compound": "COc1ccc(C(N)c2csc(NC(=O)Nc3cccc(C(F)(F)F)c3)n2)cc1", "note": "(stereo unspecified)", "Potency": "20.6 µM (active)"}, {"compound": "CCCCn1nnnc1C(c1cccc(OC)c1OC)N1CCN(C/C=C/c2ccccc2)CC1", "note": "(stereo unspecified)", "activity, negative = less viability": -22.9}]}]}
